Mcl1-Bid inh = Mcl-1/Bid interaction inhibition; Q07820; TR-FRET Mcl-1/Bid-Dy647 peptide binding, 1536-well; inhibition, % at 21.7 µM; hit rate 0.97% among 220,000; AID 1021;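 active = compounds that cut the binding signal by more than half at the single screening dose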;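 also: His-tagged Mcl-1 with europium anti-His antibody binding Bid BH3 peptide; 0% = Mcl-1 plus peptide wells and 100% = peptide-only wells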
Target sequence (Q07820 whole entry, looked up): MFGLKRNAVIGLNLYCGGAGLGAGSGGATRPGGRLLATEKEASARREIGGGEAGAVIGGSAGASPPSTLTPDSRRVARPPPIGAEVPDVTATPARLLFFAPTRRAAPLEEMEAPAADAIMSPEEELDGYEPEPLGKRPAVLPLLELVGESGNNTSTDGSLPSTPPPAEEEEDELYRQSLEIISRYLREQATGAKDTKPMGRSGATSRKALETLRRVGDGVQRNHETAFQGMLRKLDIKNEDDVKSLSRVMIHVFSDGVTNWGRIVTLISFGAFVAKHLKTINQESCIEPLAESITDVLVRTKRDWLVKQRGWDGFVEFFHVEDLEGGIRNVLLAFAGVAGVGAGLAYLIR
Hck Nef HTS = human Hck-Nef kinase inhibition; P08631; Recombinant Hck-YEEI plus Nef, Z-Lyte FRET kinase assay; inhibition, % at 20 µM; hit rate 0.68% among 220,000;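 active = Hck-Nef kinase inhibition above about 50%, limit read from the data; inactive = inhibition below that limit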;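 also: 0% = DMSO with Hck plus Nef and 100% = Hck alone without Nef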
Bim-Mcl-1 = inhibitors of Bim-Mcl-1 interaction, human | AID 1009 | inhibition, % at 10 µM | Bead-based flow cytometry, Bim peptide-Mcl-1 binding | Q07820 | hit rate 0.1% among 190,000; in the data active = inhibition above about 40%;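 also: 0% = no compound tracer wells and 100% = peptide blocker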
Mcl1-Noxa inh = Mcl-1/Noxa interaction inhibition. TR-FRET Mcl-1/Noxa peptide binding, 2 h. Q07820. hit rate 1.5% among 220,000. inhibition, % at 21.7 µM;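 active = compounds that cut the protein-peptide binding signal by more than 50% relative to plate controls in a single-dose test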;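 also: His-tagged Mcl-1 with rhodamine Noxa BH3 peptide and terbium anti-His antibody; 0% = Mcl-1 plus Noxa peptide wells and 100% = peptide-only wells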
14-3-3 Bad inh = disrupts binding of bovine 14-3-3 zeta to phospho-Bad peptide | inhibition, % at 21.7 µM | hit rate 0.71% among 220,000 | TR-FRET 14-3-3zeta/Dy647-pBad peptide displacement, 1 h | AID 781;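 active = inhibition above about 70%, limit read from the data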;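 also: 0% = full 14-3-3 plus peptide FRET controls and 100% = background without 14-3-3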
Target sequence (P63103 whole entry, looked up): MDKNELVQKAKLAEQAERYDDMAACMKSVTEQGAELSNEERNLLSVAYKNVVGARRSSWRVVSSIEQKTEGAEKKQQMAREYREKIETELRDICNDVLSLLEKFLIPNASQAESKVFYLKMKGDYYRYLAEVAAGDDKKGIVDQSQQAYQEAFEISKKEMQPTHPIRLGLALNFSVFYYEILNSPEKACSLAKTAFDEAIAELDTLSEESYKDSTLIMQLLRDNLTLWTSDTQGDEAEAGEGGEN
Pf gamet viab = inhibitors of late stage P. falciparum gametocyte viability; P. falciparum stage V gametocytes, ATP luminescence, 24 h; inhibition, % at 10.9 µM; hit rate 0.065% among 150,000; AID 743093;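 active = inhibition above the mean plus 3 SD of compounds within the control limits, set per campaign, cut at about 38% in these data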;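 also: 0% = DMSO wells and 100% = medium only without gametocytes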
Hck Nef conf = Hck-Nef kinase inhibition, confirmation; shares compounds with Hck Nef HTS; AID 463188; hit rate 28% among 1,300; Recombinant Hck-YEEI:Nef, Z-Lyte FRET kinase assay; calls only at 10 µM;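 active = average inhibition of at least 50%, with Z-scores no higher than 3 in both the phospho-tyrosine peptide and fluorescence counterscreens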
The depositor's hits bear a star; i = inactive; . = no result shown; + = active, no number; [ ] = another dose, or the depositor's remark. Only some compounds are listed: those with a hit (about 2.9% of all), similar ones and a draw of the others.

SMILES	Mcl1-Bid inh	Hck Nef HTS	Bim-Mcl-1	Mcl1-Noxa inh	14-3-3 Bad inh	Pf gamet viab	Hck Nef conf
CC(C)CNC(=O)c1c(N)n(/N=C/c2ccccn2)c2nc3ccccc3nc12	56*	51*	-7	23	24	.	i
O=C(Cc1csc(N2CCOCC2)n1)N/N=C/c1ccc(Cl)cc1Cl	-73	3	-103	-6	-5	-2	.
C#CCn1c(=NC(=O)c2sc3ccccc3c2Cl)sc2cc(S(N)(=O)=O)ccc21	-21	62*	-4	-32	77*[fluorescence artefact?]	25	+
c1ccc(CCNc2ccnc3cc4ccccc4cc23)cc1	-24	156*	-1	28	32	10	.
CCCCC(CC)Cn1c2nc3ccccc3nc2c2c(=N)oc(C)nc21 (centres undefined)	-4	57*	0	-186	-1	.	i
CCCc1cc(=O)oc2c(CN3CCCC3)c(O)c(Cl)cc12	.	116*	10	.	.	-23	i
Cn1c(=O)n(C)c2cc(NS(=O)(=O)c3cccs3)ccc21	-21	19	-3	15	-8	8	.
Nc1c(C(=O)c2ccco2)oc2ccccc12	-59	4	-1	13	1	4	.
Nc1c2c(=O)oc(-c3ccccc3)cc2nn1-c1ccccc1	-13	67*	1	9	1	-4	i
O=c1ccc2[n+]([O-])c3ccc(O)cc3oc-2c1	-74	51*	.	74*	25	1	i
COc1ccc(-c2nc(-c3ccc(O)cc3O)cs2)cc1OC	-2	61*	-1	21	-6	0	+
Cc1ccc(-c2ccc(=O)n(CC(=O)N3CCN(c4cccc(C)c4)C(C)C3)n2)cc1 (centres undefined)	-11	0	-2	19	5	12	.
CCN1CCN(c2cc(SC(C)C)nc(-c3ccc(OC)cc3)n2)CC1	3	-1	0	20	71*[fluorescence artefact?]	.	.
S=c1[nH]nc(-c2n[nH]c3c2CCC3)n1/N=C/C=C/c1ccco1	-37	75*	.	10	0	2	i
CC(C)CC1=NN(C(=O)c2cccnc2)C(O)(C(F)(F)F)C1 (centres undefined)	-18	5	-2	7	-17	.	.
CCCc1cc(=O)[nH]c(Nc2cc(OC)ccc2OC)n1	7	3	-2	26	5	9	.
C=CCNC(=O)C(=O)NN=C1CCN(C)CC1	-39	1	0	-19	67	-33	.
O=C(/C=C\c1ccco1)NC(=S)Nc1ccccc1O	-31	59*	.	24	3	-12	i
CCc1cccc(C)c1NC(=S)NCC1CCN(c2ccc(OC)cc2)C1 (centres undefined)	-31	33	0	48	-8	2	.
Cc1cc(=O)c2ccc(Cl)cc2[nH]1	-10	-3	-3	-1	5	.	.
COc1ccc(Nc2ccnc(Nc3ccc(OC)cc3)n2)cc1	-24	88*	-2	28	3	.	+
O=C(COc1ccccc1)Nc1ccc(Cl)cn1	-7	7	-3	7	10	23	.
CCC(=O)OC1(C)C(=O)C2=COC(c3ccc(OC)cc3)=CC2=C(Br)C1=O (centres undefined)	-15	81*	.	47	8	-27	i
Cc1ccc(-n2c(SCC(=O)Nc3ccc(N4CCOCC4)cc3)nc3ccccc3c2=O)cc1	-12	6	-2	1	3	-12	.
COc1ccc(-c2[nH]ncc2-c2csc(C)n2)c(O)c1	-8	0	-2	10	1	39*	.
SMILES	Mcl1-Bid inh	Hck Nef HTS	Bim-Mcl-1	Mcl1-Noxa inh	14-3-3 Bad inh	Pf gamet viab	Hck Nef conf
CC(=O)OCC1=C(C(=O)O)N2C(=O)C(NC(=O)c3ccc(COc4c(C)cccc4Cl)o3)C2SC1 (centres undefined)	-19	77*	0	35	34	-5	i
Cc1ccnc(NC(=O)COC(=O)c2ccc(F)cc2F)n1	-2	-3	.	31	6	-7	.
O=C(c1ccco1)N(Cc1ccc2c(c1)OCO2)Cc1cc2cc3c(cc2[nH]c1=O)OCO3	-4	126*	.	-5	11	-21	i
OCCCNc1cc(-c2ccnc(Nc3cccc(Cl)c3)n2)ccn1	3	85*	.	7	4	.	+
CCn1cnc2c(Nc3cccc(Cl)c3)nc(C#N)nc21	.	.	.	.	.	-11	.
COc1ccc(CCN=C(N)NS(=O)(=O)c2ccccc2)cc1OC	-3	2	-5	12	-8	6	.
Cc1ccccc1OCCOc1cccc(/C=N/NC(=O)Cc2nnc(N)s2)c1	5	1	0	-4	-9	-7	.
CCN=C1S/C(=C\c2ccc(-c3cccc(C(=O)O)c3)o2)C(=O)N1CC	-22	32	4	35	-9	.	.
COc1ccc(-c2nc(Cn3c(SCc4ccccc4F)nc4ccncc43)c(C)o2)cc1	-62	0	-1	-90	19	.	.
Cc1c(N=C2C=CC(=O)c3ccccc32)c(=O)n(-c2ccccc2)n1C	-12	51*	-5	0	-33	14	i
COc1cccc(C(=O)Oc2ccc(/C=N/Nc3ccc(C(=O)O)cc3)cc2OC)c1	.	.	.	.	.	-35	.
Cc1cc(C)n2cc(CSCC(=O)O)nc2n1	-14	4	-4	14	-5	-7	.
Cc1c(Cl)cccc1NS(=O)(=O)c1ccc2c(c1)C1C=CCC1C(c1ccc(C(=O)O)cc1)N2 (centres undefined)	100*	63*	2	103*	91*	.	+
CN(C)CCCNCCNC(=O)/C=N\O	-15	-1	6	19	4	.	.
N#Cc1c(-c2cccs2)nc(SCc2ccc(Cl)cc2)[nH]c1=O	46	69*	0	34	-1	7	+
Cc1[nH][nH]c(=O)c1C(c1c(C)[nH][nH]c1=O)c1cn(Cc2cccc3ccccc23)c2ccccc12	-105	0	-1	-58	-9	29	.
O=[N+]([O-])c1ccc(Cl)c(S(=O)(=O)NCC2CCCO2)c1 (centres undefined)	-6	0	1	-9	18	12	.
COc1cc2c3c(c1)c(C1=NC(=S)NC1=O)c(O)n3C(C)(C)C=C2C	6	12	-3	22	7	19	.
CC(Oc1ccc(-n2cnnn2)cc1)C(=O)O (centres undefined)	-21	75*	0	11	6	-16	i

Screening data deposited in PubChem by several laboratories.
